Screens from PubChem BioAssay.
Abs 340nm: compounds absorbing at 340 nm. compound absorbance at 340 nm, fold over control. fold change at 10 µM. 65,000 tested, under 10 active;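 active = at 10 µM dose, initial 340 nm absorbance at least 2 fold that of control wells; inactive = change under 2 fold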;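 note: initial absorbance extrapolated from kinetic A340 decline of NADH oxidation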
Spn DPM-DC inh: S. pneumoniae DPM-DC inhibition. purified DPM-DC, PK/LDH coupled NADH fluorescence. calls only at 10 µM. actives 0.49% (n = 65,000);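 active = the 320 compounds with the highest percent inhibition in the single-dose primary screen, excluding strongly autofluorescent ones, cut at about 32% in these data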;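 note: kinetic rate of NADH fluorescence loss reporting ADP formed by the decarboxylase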
Autofluor 339: intrinsic fluorescence of library compounds, ex339/em460 – biochemical, MLSMR library, data from DPM-DC assay, artefact control, profiling panel | fluorescence fold increase at 10 µM | actives 5.5% (n = 65,000) | compound autofluorescence, ex339/em460 nm, NADH buffer; active compounds read high; 1 = no-compound wells, NADH background;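 active = at 10 µM, mean starting fluorescence two-fold or more over control wells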;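 note: signal is the first read of a kinetic run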
PMK inhibit: blocks S. pneumoniae phosphomevalonate kinase. purified PMK, PK/LDH-coupled NADH absorbance 340 nm. AID 539. actives 0.49% (n = 65,000). inhibition, % at 10 µM;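 active = top-ranked compounds by inhibition in the single 10 µM screen, taking a fixed number of the strongest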
NADH coupling: inhibitors of enzymes used to reach an NAD/NADH endpoint; coupled PK/LDH NADH assays, four targets; IC50, µM (highest dose often 10 µM); actives 0.02% (n = 65,000);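 active = single-dose screening hits from any of four coupled enzyme assays that gave an IC50 when retested across doses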;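 note: the DPM-DC format reads NADH fluorescence rather than 340 nm absorbance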
MK inhibit: S. pneumoniae mevalonate kinase inhibition; actives 0.48% (n = 65,000); purified MK, PK/LDH-coupled NADH absorbance 340 nm; inhibition, % at 10 µM;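 active = ranked among the strongest by inhibition in the single 10 µM screen, a fixed top-ranked set picked for dose follow-up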
Large screens that a line does not name were inactive. In the library only some 6.5% were active in any assay of this set; here they are far more common.

COc1ccc(Br)cc1CNC(=O)C1CCN(S(=O)(=O)N2CCCC2)CC1	PMK inhibit 30.0
CC(C)(C)n1nnnc1C(c1cc2cc3c(cc2[nH]c1=O)OCO3)N1CCN(c2ccccc2)CC1 (stereo not given)	Spn DPM-DC inh active, Autofluor 339 3.04
COc1ccc(CNC(=O)C2CCN(S(=O)(=O)c3cccc4cccnc34)CC2)cc1	PMK inhibit 27
COc1ccc(C2(C(=O)NCCCN3CCOCC3)CCOCC2)cc1	none
Cc1nnc2sc(-c3ccncc3)nn12	none
CCOC(=O)c1cc(-c2cccs2)nc2onc(C)c12	Autofluor 339 4.8 (not shown: Spn DPM-DC inh)
CCOC(=O)C(C)Sc1ccc2nnc(-c3ccc(F)cc3)n2n1 (stereo not given)	Autofluor 339 2.15
COc1ccc(-c2nc(C#N)c(NCCN(C)C)o2)cc1	Autofluor 339 2.14 (not shown: Spn DPM-DC inh)
CC(C)Cn1nc(NS(=O)(=O)c2ccccc2)c2cc3ccccc3nc21	none
Cc1cc(OC(=O)CNC(=O)OC(C)(C)C)c2c(C)cc(=O)oc2c1	none
CC1(c2ccc3c(c2)OCO3)NC(=O)N(CC(=O)Nc2ccc(N3CCOCC3)cc2)C1=O (stereo not given)	none
CCOC(=O)c1[nH]c2cc3c(cc2c1NC(=O)CN1CCC2(CC1)OCCO2)OCO3	Autofluor 339 2.3 (not shown: Spn DPM-DC inh)
CCOC(=O)C1CCN(c2cc(C)nc3cc(-c4cccc(F)c4)nn23)CC1	Autofluor 339 2.6 (not shown: Spn DPM-DC inh)
COc1ccc(S(=O)(=O)NCCCN2CCOCC2)c2ccccc12	none
C=CCn1c(COc2ccccc2)nnc1SCC(=O)O	none
CC(=O)Nc1ccc(OC(F)(F)C(F)C(F)(F)F)c(NC(C)=O)c1 (stereo not given)	none
CCOC(=O)CSc1nc2ccsc2c(=O)n1C1CCN(C(=O)OCC)CC1	none
Cc1ccc(-c2cc(-c3ccc4c(c3)OCO4)c(C#N)c(N)n2)o1	Autofluor 339 3.8 (not shown: Spn DPM-DC inh)
CCOC(=O)N1CCC(NC(=O)c2csc3c2CCCC3)CC1	none
COC(=O)c1ccc(COc2ncnc3c(Cl)cc(Cl)cc23)o1	none
CCOc1ccccc1-c1nc(C(N)=O)c2[nH]c(=O)n(-c3ccccc3)c2n1	Autofluor 339 3
Cc1oc2c(CN3CCCC3)c(O)ccc2c(=O)c1-c1ccc(Br)cc1	Autofluor 339 3.8 (not shown: Spn DPM-DC inh)
O=C(Cn1c(=O)sc2ccccc21)NCCOc1ccccc1F	none
Cn1cc(S(=O)(=O)Nc2ccc(Br)cc2F)c(=O)n(C)c1=O	none
COc1ccc(CCNC(=O)C2CCN(S(=O)(=O)N3CC(C)CC(C)C3)CC2)cc1OC (stereo not given)	none
CC(C)CC(=O)Nc1cccc(-c2nc3ccccc3o2)c1	none
O=C(CSc1nc2cc(Cl)ccc2s1)N1CCN(C(=O)c2ccco2)CC1	none
CCOC(=O)c1[nH]c2ccc(OCC)cc2c1NC(=O)CN1CCN(c2ccccc2)CC1	Autofluor 339 3.2
CC(=O)c1c(C)nc2nonc2c1N	Autofluor 339 2
CCOC(=O)c1c(NC(=O)c2ccc(Br)o2)sc(C)c1CC	Autofluor 339 2.11 (not shown: Spn DPM-DC inh)
CCNC(=O)c1cc2c(=O)n3cccc(C)c3nc2n(Cc2ccc(C)cc2)c1=N	Autofluor 339 3.8 (not shown: Spn DPM-DC inh)
CC(=O)N1CCN(S(=O)(=O)c2ccc(S(=O)(=O)NCC(C)C)cc2)CC1	none
COc1cc(OC)c2c(C)cc(=O)oc2c1	Autofluor 339 3.75 (not shown: Spn DPM-DC inh)
Cn1c(-c2nonc2NC(=O)c2ccc(C(C)(C)C)cc2)nc2ccccc21	Autofluor 339 2.6
CC1=C(C(=O)OC(C)C)C(c2cccs2)C2=C(CCCC2=O)N1 (stereo not given)	none
CCCCN(Cc1cc2cc(OC)ccc2[nH]c1=O)C(=O)c1ccccn1	Autofluor 339 2.5 (not shown: Spn DPM-DC inh)
Cc1cc(C)c2c(n1)nn1c(C)c(CCC(=O)NCc3ccco3)c(C)nc21	Autofluor 339 2.15 (not shown: Spn DPM-DC inh)
CCn1c(SCC(=O)NC2CCCCC2)nnc1-c1cccs1	none
Cc1cccc(-c2c3c(=O)n(C)c(=O)n(C)c3cn2-c2ccc(O)cc2)c1	Autofluor 339 2.1
O=C(Nc1ccc2nsnc2c1)c1cccs1	none
O=C(Cn1c(SCC(=O)NC2CCCC2)nnc1-c1ccncc1)Nc1ccc2c(c1)OCO2	none
O=C1c2ccccc2C(Nc2ccc3c(c2)OCCO3)N1Cc1ccccc1 (stereo not given)	none
Cn1c(SCC(=O)NCc2ccc3c(c2)OCO3)nc2scc(-c3cccs3)c2c1=O	none
CNC(=O)N(C1=NCC(C)(C)S1)c1ccc(F)c(Cl)c1	none
Cc1ccc(-n2nc(C)c3c(C)c(CCC(=O)NCc4ccco4)c(C)nc32)cc1	Autofluor 339 2.16 (not shown: Spn DPM-DC inh)
Cc1ccc2cc(C#N)c(NCc3ccco3)nc2c1	Autofluor 339 3.81 (not shown: Spn DPM-DC inh)
COC(=O)c1cc(=O)nc2sc(-c3cccs3)nn12	Autofluor 339 2.7 (not shown: Spn DPM-DC inh)
CCOC(=O)COc1ccc2c3c(c(=O)oc2c1C)CCC3	Autofluor 339 2.26
COCCCNC(=O)c1c(N)n(-c2cccc(S(N)(=O)=O)c2)c2nc3ccccc3nc12	Autofluor 339 2.96 (not shown: Spn DPM-DC inh)
N#Cc1cc2c(nc1SCc1nc3ccccc3[nH]1)CCC2	Autofluor 339 2.1
O=c1[nH]c2cc3c(cc2cc1C(c1nnnn1Cc1ccccc1)N1CCN2CCCC2C1)OCCO3 (stereo not given)	Autofluor 339 4.7 (not shown: Spn DPM-DC inh)
CCOc1cc(C#N)c(NC(=O)c2cccnc2)cc1OCC	PMK inhibit 25.0
Cc1ccc2[nH]c(=O)c(CN(CC3CCCO3)C(=O)c3ccco3)cc2c1 (stereo not given)	none
COc1ccccc1N1CCN(C2CCN(C(=O)c3cccs3)CC2)CC1	MK inhibit 56
CCCN1CCN(C(c2cc3cc4c(cc3[nH]c2=O)OCO4)c2nnnn2C(C)(C)C)CC1 (stereo not given)	Autofluor 339 3.9 (not shown: Spn DPM-DC inh)
CCCS(=O)(=O)N1CCCC(C(=O)NCCc2ccc(OC)c(OC)c2)C1 (stereo not given)	none
Cc1cc(C)n(-c2ncnc3sc4c(c23)CCCC4)n1	Autofluor 339 2.32
O=C1CN(C(=O)CCCc2c[nH]c3ccccc23)c2ccccc2N1	none
CCOc1ccc(OCC)c(NC(=O)CN2CCN(c3cccc(C)c3C)CC2)c1	MK inhibit 62
CCC(=O)N(CCc1ccccc1C)Cc1cc2cc3c(cc2[nH]c1=O)OCO3	Autofluor 339 3.8 (not shown: Spn DPM-DC inh)
COc1cccc(OCCCCCN2CCOCC2)c1	none
C=CCN1C(=O)C(O)=C(C(C)=O)C1c1ccccc1F (stereo not given)	none
COC(=O)C1C(=O)c2c([nH]c(C(=O)OCC3CCCO3)c2C)CC1C (stereo not given)	none
Oc1ccccc1-c1nc(NCC2CCCO2)c2ccccc2n1 (stereo not given)	none
